Reference: PubChem BioAssay (EPA / NIEHS)
Some structures have more than one record in an assay (separate samples or runs), and their calls can disagree. The source made the active and inactive calls. How the source made its calls: active means hit-call score of the fitted dose curve at least 0.9, where 1 is the maximum; inactive means score below 0.9.

assay: ATG_CRE_CIS: Attagene CIS-FACTORIAL HepG2 Assay for human cAMP Responsive Element (CRE) binding protein 3 (AID 2282926); settings: HepG2 CRE cis-reporter, Attagene multiplexed mRNA; actives raise or lower the signal
Method: ATG_CIS is a cell-based, multiplexed-readout assay that uses HepG2, a human liver cell line, with measurements taken at 24 hours after chemical dosing in a 24-well plate.ATG_CRE_CIS is one of 52 assay component(s) measured or calculated from the ATG_CIS assay. It is designed to make measurements of mRNA induction, a form of inducible reporter, as detected with fluorescence intensity signals by Reverse transcription polymerase chain reaction (RT-PCR) and Capillary electrophoresis technology.Data from the assay component ATG_CRE_CIS was analyzed into 1 assay endpoint. This assay endpoint, ATG_CRE_CIS, was analyzed with bidirectional fitting relative to DMSO as the negative control and baseline of activity. Using a type of inducible reporter, measures of mRNA for gain or loss-of-signal activity can be used to understand the reporter gene at the transcription factor-level as they relate to the gene CREB3. Furthermore, this assay endpoint can be referred to as a primary readout, because this assay has produced multiple assay endpoints where this one serves a reporter gene function. To generalize the intended target to other relatable targets, this assay endpoint is annotated to the dna binding intended target family, where the subfamily is basic leucine zipper.
Human liver HepG2 cells are transiently transfected with multiple reporter transcription units (MRTUs) in 6-well plates using FuGene 6 reagent (Roche; 3 ml FuGene/1 mg DNA). The MRTU constructs are regulated by a cis-regulating element (promoter). […] A major difference between the CIS and TRANS system is that in CIS activities of endogenous TFs are measured, whereas the TRANS assay evaluates changes in activities of exogenous, chimeric NR-Gal4 proteins. […] At the end of 24 hour incubation, total RNA was isolated using TriZol reagent (Invitrogen). The isolated RNA is then reverse-transcribed using oligo(dT) primer and Mo-MLV reverse transcriptase (Invitrogen) with DNAse I (Ambion) treatment for 30 min. The one-tenth of the produced cDNA was amplified by PCR using Taq DNA polymerase (Invitrogen) and two reporter sequence-specific primers. The PCR products were fluorescently labeled by primer extension with 6-arboxyfluorescein (6-FAM) 5'-labeled reporter sequence-specific primer (2 min at 95 C, 20 s at 68 C and 10 min at 72 C) and these products were digested with 5U of HpaI (New England Biolabs) for 2h at 37 C. The fragments were purified using Qiaquick PCR columns (Qiagen), analyzed on an ABI 3130xL genetic analyzer (Applied Biosystems) with peak positions identified by using a set of X-rhodamine (ROX)-labeled MapMarker1000 molecular weight standards (BioVentures). The raw capillary electrophoresis data was processed using Attagraph software (Attagene).

Question: With Clc1cnc(Oc2ccc(Oc3ncc(Cl)cc3Cl)cc2)c(Cl)c1 as the molecule, how does the outcome read?
Answer: inactive

Question: With CCCCC(CC)C(=O)Cl (stereo not given) as the molecule, how does the outcome read?
Answer: inactive

Question: Which outcome does the source give for O=c1[nH]c(=O)n(Cl)c(=O)n1Cl here?
Answer: inactive

Question: Which outcome does the source give for Cc1cc(C)cc(C)c1 here?
Answer: inactive

Question: For CCOc1cc(C=O)ccc1O, which outcome is on record?
Answer: inactive

Question: Which outcome does the source give for C=CCN=C=S here?
Answer: inactive

Question: Which outcome does the source give for Nc1ncn[nH]1 here?
Answer: inactive

Question: With CCOP(=O)(OCC)SCCSCC as the molecule, how does the outcome read?
Answer: inactive

Question: Which outcome does the source give for CCCCCCCCCCCCc1cccc(S(=O)(=O)O)c1 here?
Answer: inactive

Question: Which outcome does the source give for N#CCC#N here?
Answer: inactive

Question: Which outcome does the source give for OC(Cc1ccccc1Cl)(Cn1[nH]cnc1=S)C1(Cl)CC1 (stereo not given) here?
Answer: inactive

Question: With CCCCN(CCCCO)N=O as the molecule, how does the outcome read?
Answer: inactive

Question: With NNCCO as the molecule, how does the outcome read?
Answer: inactive

Question: For O=S1OC[C@@H]2[C@H](CO1)[C@]1(Cl)C(Cl)=C(Cl)[C@@]2(Cl)C1(Cl)Cl (stereo not given in full), which outcome is on record?
Answer: inactive

Question: With CCCCC(CC)COC(=O)Cl (stereo not given) as the molecule, how does the outcome read?
Answer: inactive

Question: Which outcome does the source give for CCCCOC(C)=O here?
Answer: inactive

Question: For CCC(C)(C#N)N=NC(C)(C#N)CC (stereo not given), which outcome is on record?
Answer: inactive

Question: With CCN(CC)C(=O)C(Cl)=C(C)OP(=O)(OC)OC as the molecule, how does the outcome read?
Answer: inactive

Question: For CCOC(=O)c1ccccc1S(=O)(=O)NC(=O)Nc1nc(Cl)cc(OC)n1, which outcome is on record?
Answer: inactive

Question: With CC(C)[C@H](C(=O)OC(C#N)c1cccc(Oc2ccccc2)c1)c1ccc(OC(F)F)cc1 (stereo not given in full) as the molecule, how does the outcome read?
Answer: inactive

Question: With CCOP(=S)(OCC)Oc1ccc(Cl)cc1Cl as the molecule, how does the outcome read?
Answer: inactive

Question: With CC1(C)COP(Oc2ccccc2)OC1 as the molecule, how does the outcome read?
Answer: inactive

Question: With O=C(CBr)c1ccc(O)cc1 as the molecule, how does the outcome read?
Answer: inactive

Question: Which AC50 does the source give for O=S(=O)(C(Cl)(Cl)Cl)C(Cl)(Cl)Cl here?
Answer: 15.2 µM (active)

Question: Which outcome does the source give for CC(C)(c1ccccc1)c1cc(-n2nc3ccccc3n2)c(O)c(C(C)(C)c2ccccc2)c1 here?
Answer: inactive

Question: Which outcome does the source give for Cc1ccc(CCl)cc1 here?
Answer: inactive

Question: For COC(=O)c1cc(Oc2ccc(Cl)cc2Cl)ccc1[N+](=O)[O-], which outcome is on record?
Answer: inactive

Question: Which outcome does the source give for Cc1cc(Cl)ccc1OCCCC(=O)O here?
Answer: inactive

Question: Which outcome does the source give for O=NN1CCCCCC1 here?
Answer: inactive

Question: For CC(=O)C(F)(F)C(F)(F)F, which outcome is on record?
Answer: inactive

Question: With COP(=S)(OC)Oc1cc(Cl)c(I)cc1Cl as the molecule, how does the AC50 read?
Answer: 29.6 µM (active)

Question: Which outcome does the source give for Clc1cccc(Cl)c1 here?
Answer: inactive

Question: With C=CCOC(N)=O as the molecule, how does the outcome read?
Answer: inactive

Question: With CCOP(=S)(OCC)OP(=S)(OCC)OCC as the molecule, how does the outcome read?
Answer: inactive

Question: Which outcome does the source give for c1csc(-c2ccc(-c3cccs3)s2)c1 here?
Answer: inactive

Question: With Nc1ccc(N)cc1 as the molecule, how does the outcome read?
Answer: inactive

Question: And the AC50?
Answer: 11.7 µM (active)

Question: For C#CCOC(=O)/C=C(C)/C=C/CC(C)CCCC(C)C (stereo not given), which AC50 is on record?
Answer: 39.7 µM (active)

Question: With Cc1ccccc1OP(=O)(Oc1ccccc1)Oc1ccccc1 as the molecule, how does the outcome read?
Answer: inactive

Question: With N#CS as the molecule, how does the outcome read?
Answer: inactive
